In the supplement of paper PMC6555819:

Columns and labels:
Test in all cases: PBM binding z-score (relative to random genomic background probes); higher = stronger binding; sequences stand for … in GC…GCGATTGACAGCGTAGAATGAAGG
[1] = tested on: RARb homodimer (NR concentration 270 nM)
Summary of the method: (§1)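 Each nuclear receptor dimer, without ligand, was incubated for 1 h on custom Agilent 4×180K protein-binding microarrays. Binding was detected with antibodies against each partner (one per run), and scanned fluorescence was regression-normalized. The binding z-scores are referenced to random human genomic background probes.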

[2] = tested on: RARg:RXRa (NR concentration 270 nM, RXRa partner concentration 90 nM)
Summary of the method: as §1

[3] = tested on: RARg homodimer (NR concentration 270 nM)
Summary of the method: as §1

[4] = tested on: RXRa DBDmut IVT, anti-RXR (DBD mutation: RXRa K156A/R161A, NR concentration 90 nM)
Summary of the method: as §1

[5] = tested on: RXRa homodimer (NR concentration 180 nM)
Summary of the method: as §1

[6] = tested on: THRa:RXRa (NR concentration 90 nM, RXRa partner concentration 90 nM)
Summary of the method: as §1

[7] = tested on: THRa homodimer (NR concentration 90 nM)
Summary of the method: as §1

[8] = tested on: VDR homodimer (NR concentration 270 nM)
Summary of the method: as §1

Sequence | PBM binding z-score [1] | PBM binding z-score [2] | PBM binding z-score [3] | PBM binding z-score [4] | PBM binding z-score [5] | PBM binding z-score [6] | PBM binding z-score [7] | PBM binding z-score [8]
CCTCGGGGGACAGAAGGTCAGAGCTGTCCGCTTT | 3.57 | 4.6 | 4.23 | 0.388 | 2.83 | 3.31 | 0.175 | 0.0933
CCTCGGAGGACAGAAGATCAGAGCTGTCCGCTTT | -0.501 | -0.0315 | 0.0841 | -0.174 | -0.41 | -0.0672 | -0.73 | -0.8
ATCGAAAGGTAGAGGTGAGTATAGAGAAAGGGAA | 1.19 | 0.75 | 1.07 | -0.488 | 0.652 | 0.94 | 0.25 | 0.0183
GGAACGAGGGCAAAGTTGATCGCATCTGTCGACG | 1.19 | 1.83 | 1.8 | 2.72 | 1.92 | 1.19 | -0.32 | 1.61
ATTGAAAGGTCGACGAGGTGAGTATACACCGTTT | 3.13 | 4.19 | 4.05 | 1.2 | 4.31 | 3.89 | 1.14 | 1.58
AGAACGAGGGCACGCTGAGCTGATAGCAGAGTAG | 0.904 | 1.83 | 2.12 | 1.48 | 1.2 | 1.39 | -0.398 | 0.48
CGTCCAACGTCAATGCTAGGTCAGTGAAAGCATT | 2.01 | 1.36 | 1.14 | 0.107 | 0.267 | 1.6 | 0.388 | -0.0849
CAAACTAGGTCACGAAAGATCAAAGTCGAATGAC | 3.2 | 4.8 | 5.53 | 1.99 | 4.09 | 3.49 | 1.43 | 0.583
AGAATGAGGTGATTAAGATCAGGGAATTGCGGTC | 0.255 | 0.185 | 0.285 | 0.136 | 0.381 | 1.53 | 0.417 | -0.688
CCGACTGGGACATAAGGTTACCATAAGCCAGCCC | 1.42 | 0.813 | 0.738 | -0.237 | 1.01 | 2.26 | 1.7 | -0.0177
TCATATAGGTGAATGCTAGGTGAAAGTCCGATCT | 0.945 | 1.54 | 0.61 | 1.39 | 0.992 | 2.06 | 0.5 | -0.483
CGTCCAAGGTCCGCAGGTCAGTGAAAGCGACGTG | 2.24 | 1.06 | 1.49 | 0.0611 | 0.267 | 1.04 | 0.0358 | -0.00185
AGAATGAGGTTATTAAGATCAGGGATTTGCGGTC | 0.902 | 1.19 | 1.05 | 1.96 | 1.76 | 2.29 | 0.681 | 1.2
TCATATAGGTACATGCTAGGTGAAAGTCCGATCT | 0.598 | 0.521 | 0.462 | 2.05 | 0.745 | 2.02 | 0.723 | 0.987
CGAACTAGGTCGGAACAGGACAGTGAAGGATGAT | 0.127 | 0.399 | 0.643 | -0.112 | 0.169 | 1.89 | -0.442 | -0.102
GGAACGAGGGCAAGTTGATTGCAGAGTTTGATGG | 1.5 | 1.62 | 2.18 | 2.56 | 0.967 | 1.38 | -0.0249 | 2.02
GATACAGGGTCAAGGCCAGACTACGCGTATTGAT | 3.74 | 5.51 | 5.17 | 2.76 | 5.73 | 3.8 | 1.55 | 2.1
ACTAGCAGGCCAAGTTTGGGTCACTCACACAAAG | 2.45 | 2.62 | 1.68 | 0.307 | 1.08 | 2.56 | 1.24 | 0.348
CCGACTGGGGCAGGGTTACCATAACGCACAGCCA | 1 | 0.693 | 0.718 | -1.08 | 1.06 | 0.632 | -0.0778 | -0.615

Sequence | PBM binding z-score [1] | PBM binding z-score [2] | PBM binding z-score [3] | PBM binding z-score [4] | PBM binding z-score [5] | PBM binding z-score [6] | PBM binding z-score [7] | PBM binding z-score [8]
CCTGACAGGTGAAAGGTAACTCAGTCTGGTACGC | 0.705 | 1.41 | 0.684 | -0.145 | 1.95 | 0.905 | -0.332 | -0.107
ACTAGCAGGCCAAGGCTCACTCAAGATTAGTCCG | -0.234 | -0.222 | 0.0156 | -0.206 | -0.0748 | -0.43 | -0.144 | -0.802
CGAACTAGGTCAGAACGGGACAGTGAAGGATGAT | 1.83 | 2.2 | 2.96 | 0.435 | 1.15 | 2.84 | -0.119 | -0.321
TGAATGAGGTTAAAGATCGGGGAACGTGGCGTCG | 0.987 | 2.41 | 1.24 | 1.35 | 3.31 | 2.55 | 0.447 | 0.818
CAGCCTAGGTCAGGGCCAATATAGGAGGAACGTT | 2.42 | 3.05 | 3.61 | 0.0153 | 1.69 | 2.07 | 0.573 | 0.171
CCTGCTAGGTCAACGGTCAGCTAAAGCAGCTCGC | 3.72 | 4.6 | 5.11 | 2.02 | 3.13 | 2.79 | 0.878 | 0.529
CGTCCTAGGTCAAAGGTCAGTGAAGAGATGACGG | 4.99 | 7.97 | 7.18 | 2.25 | 9.16 | 4.54 | 1.39 | 1.24
GATACAGGGTCAAGACCAGAGTACGCGTATTGAT | 3.07 | 4.94 | 4.7 | 2.23 | 5.54 | 3.33 | 0.503 | 2.14
CCAACGAGGGCATGAGTTGATAGCAAATGCCGAT | 0.406 | 0.887 | 1.35 | 2.04 | 0.929 | 1.01 | -0.114 | 1.2
CGTCCAAGCTCAAAGGTCAGTGAAGAGATGACGG | 4.4 | 4.58 | 5.11 | 0.306 | 4.05 | 2.33 | 0.0443 | 0.215
GCTGTTAGGTCAGGTTGGTCAGCTAACGGGTACG | 3.34 | 3.03 | 4.11 | 0.92 | 1.42 | 2.84 | 1.69 | 0.688
GGAACGAGGGCAAGTTGATAGAAGAGTTTGATGG | 1.5 | 1.55 | 2.06 | 2.22 | 0.775 | 1.2 | 0.164 | 1.7
ACTCACGGGTCAACGAGGTTATAGCACGCGTATA | 3.5 | 5.72 | 4.98 | 2.83 | 6.42 | 4.03 | 1.03 | 4.51
TGAATGAGGTTTTAAGATCAGGGAACGTTGCAAA | -0.344 | -0.157 | -0.0698 | -0.731 | -0.145 | 0.308 | -0.308 | -0.172
TGTCAAACTTCAAAGGTAACGTAAGTATCCACAC | 0.582 | 0.654 | 0.586 | -0.455 | 0.655 | 1.1 | -0.0249 | -0.101
CCTACTGGGCCACCAGGTCATTGATATCAACGTT | 2.62 | 2.19 | 2 | -0.211 | 1.43 | 2.94 | 2.63 | 1.77
CCTTACGGGTCAAGGTCATAGCACGGGTGGTACG | 4.87 | 6.23 | 6.45 | 2.02 | 7.01 | 4.18 | 3.42 | 3.71
CTCGAAAGGTCGGTTGCGGTGAGTATACGGATAA | 1.91 | 2.44 | 2.59 | 1.06 | 2.06 | 3.27 | -0.0628 | 0.294
CTCGAAAGGTCGTGCTCAGGTTAGTATACCAAAC | 3.37 | 5.5 | 4.17 | 2.12 | 5.47 | 3.73 | 0.934 | 1.3

Sequence | PBM binding z-score [1] | PBM binding z-score [2] | PBM binding z-score [3] | PBM binding z-score [4] | PBM binding z-score [5] | PBM binding z-score [6] | PBM binding z-score [7] | PBM binding z-score [8]
AGAATGAGGTTATTAAGATCAGGGCATTGCGGTC | 1.67 | 1.47 | 1.12 | 2.13 | 2.02 | 2.61 | 1.18 | 1.74
TCGAGAAGGTTAGGGGCATTCAGAATGGCGTCGA | 1.46 | 1.08 | 0.841 | 0.703 | 1.45 | 1.12 | 0.127 | 0.971
AGAAAGAGGTTATACGTAGATCAGGGAAGAAAGT | 1.42 | 2.21 | 1.59 | 1.23 | 2.93 | 1.52 | 0.336 | 0.623
AATACAGGGTCACTAGGCCGGAGTAGGTACGAAT | 3.18 | 5.13 | 4.62 | 2.81 | 5.28 | 3.4 | 1.2 | 2.61
ACTATTAGTTGAGACGAGGGCATCCGATAGGTTG | 0.79 | 0.519 | 0.799 | 0.829 | 0.473 | 2.29 | 0.321 | 1.38
CCTCGGAGGGCAACAGGAGGTCAGAGCTGCCAGA | 3.73 | 5.71 | 4.23 | 0.315 | 3.16 | 3.26 | 0.313 | 1.22
GCTAGTTGGTCAGTAAAAGGTCCCACACCGGTCG | 1.08 | 0.163 | 0.286 | -0.751 | -0.112 | -0.281 | -0.0359 | -0.387
TCTTGTAGATCAGCAGGTAAAGAAAGCTGGCCAA | -0.48 | -0.342 | -0.709 | 0.623 | 0.124 | -0.108 | -0.515 | -0.431
CGAACTAGGTCCGAACAGGACAGTGAAGGATGAT | -0.462 | -0.22 | 0.235 | 0.44 | -0.527 | 0.105 | -0.912 | -0.155
CAAACTAGGTCAGAACAGGACAGTGAAGGATGAT | 2.11 | 2.51 | 3.33 | 0.474 | 1.28 | 3.7 | 0.447 | 0.417
CGTCAAAGTTCAACTAAGGTAAGGTAAAGCACGC | 3.92 | 5.8 | 6.23 | 4.39 | 4.88 | 5.19 | 1.95 | 3.59
TGTTGTAGATCAAGCAGGTTAAGAAAGCCTGAGT | 0.0369 | -0.0637 | 0.062 | -1.02 | -0.024 | 0.0864 | -0.545 | -0.058
CAAACTAGGTCACAGAGGCCAAAGTCCGTGCGTA | 3.73 | 4.88 | 5.37 | 2.45 | 3.63 | 3.66 | 1.54 | 2.62
TTGCCAAGGTGAAGGTCGTTGATCCCTCTGTAGA | 1.62 | 1.23 | 1.02 | 0.0935 | 1.68 | 2.31 | 0.87 | 0.534
ACTAGTTGGTCAGCTGAGGTCACACAGAATTCGG | 4.54 | 4.18 | 4.44 | 1.41 | 4.19 | 5.12 | 5.11 | 3.47
CAGCCTAGGTCAGGGCCAGTCTAGGAGGAACGTT | 2.6 | 2.83 | 3.7 | -0.45 | 1.5 | 1.98 | 0.28 | -0.275
CCTGCTAGGTCATGGTCAGATAATCTACAGTATG | 3.05 | 3.94 | 4.66 | 1.69 | 3.04 | 3.1 | 1.49 | 0.43
CGAACTAGGTCAGAACATGACAGTGAAGGATGAT | 1.74 | 2.34 | 2.89 | 0.671 | 1.33 | 1.24 | 0.0482 | 0.133
ATCTCTAGGTAACAAGTTTAGTGAAAGAGAGGAC | 0.455 | 0.384 | 0.772 | 0.0199 | 0.165 | 0.929 | 0.836 | 0.684
